Values without a mark were called inactive.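 The calls were made as follows: active = AUC reduced over 20% with Padj below 0.05 in at least 2 of 3 replicates; inactive = otherwise.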
Experiments:
Assay in all cases: growth AUC relative to DMSO control (median of replicates) (fraction); higher = more growth (less inhibition), active = hit call of the paper
Conditions in all cases: 20 µM; 24 h
[1] = system: Coprococcus comes
In short: (§1)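 Area under the growth curve was normalised to the plate median of solvent-only wells, except on the industrial chemical plate, where row and column medians were used. Curves came from gut bacterial monocultures grown anaerobically at 37 °C in mGAM with 20 µM compound (1% DMSO), starting at OD600 0.05 and read at OD600 every hour for 24 h. The minimum OD of each curve was set to 0, and values are medians of three biological replicates grown on separate days.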

[2] = system: Escherichia coli ED1a
In short: as §1

[3] = system: Escherichia coli IAI1
In short: as §1

[4] = system: Eubacterium rectale
In short: as §1

[5] = system: Fusobacterium nucleatum subsp. animalis
In short: as §1

[6] = system: Lactobacillus gasseri
In short: as §1

[7] = system: Lactobacillus paracasei
In short: as §1

[8] = system: Odoribacter splanchnicus
In short: as §1

[9] = system: Parabacteroides distasonis
In short: as §1

[10] = system: Parabacteroides merdae
In short: as §1

[11] = system: Roseburia intestinalis
In short: as §1

[12] = system: Streptococcus salivarius
In short: as §1

Row | SMILES | growth AUC [1] | growth AUC [2] | growth AUC [3] | growth AUC [4] | growth AUC [5] | growth AUC [6] | growth AUC [7] | growth AUC [8] | growth AUC [9] | growth AUC [10] | growth AUC [11] | growth AUC [12]
1 | CC1(C(=O)Nc2ccc(O)c(Cl)c2Cl)CCCCC1 | 0.965 | 1.01 | 0.991 | 0.973 | 0.915 | 1.03 | 0.949 | 0.907 | 1.05 | 0.993 | 0.86 | 0.967
2 | CCCSC(=O)N(CCC)CCC | 0.994 | 0.974 | 0.985 | 1.01 | 1 | 1.01 | 0.954 | 1.01 | 0.995 | 0.991 | 0.994 | 1.04
3 | CCO/N=C(\CC)C1=C(O)CC(c2c(C)cc(C)cc2C)CC1=O (stereo not given) | 1 | 0.992 | 0.978 | 1.07 | 1.05 | 0.875 | 0.969 | 1.07 | 0.995 | 0.909 | 0.945 | 0.967
4 | CC(Oc1cc(Cl)c(Cl)cc1Cl)C(=O)O (stereo not given) | 0.987 | 0.978 | 0.953 | 0.964 | 0.889 | 1.04 | 1 | 1.02 | 0.955 | 0.986 | 0.935 | 0.976
5 | S=C1NCCN1 | 1.02 | 1.01 | 1.01 | 1.04 | 1.08 | 1.02 | 0.923 | 1.04 | 1.05 | 1.04 | 1.01 | 0.992
6 | Nc1cc(Cl)cc(Cl)c1 | 1.01 | 1.03 | 1.06 | 1.04 | 1.13 | 0.944 | 1 | 0.893 | 1 | 1.04 | 1.07 | 1.01
7 | O=C(O)CCCOc1ccc(Cl)cc1Cl | 1.05 | 0.984 | 0.981 | 1.18 | 0.933 | 1.01 | 1 | 1.11 | 0.919 | 0.979 | 0.966 | 0.969
8 | COC[C@H](C)N(C(=O)CCl)c1c(C)csc1C | 1 | 0.985 | 0.981 | 1.17 | 0.988 | 0.922 | 0.95 | 0.976 | 0.963 | 0.956 | 0.966 | 1.04
9 | CCOC(=O)OC1=C(c2cc(C)ccc2C)C(=O)NC12CCC(OC)CC2 (stereo not given) | 0.998 | 1.01 | 0.983 | 1.01 | 0.965 | 0.993 | 0.992 | 0.969 | 0.981 | 1.03 | 0.995 | 0.987
10 | CC1(C)C(C=C(Cl)Cl)C1C(=O)OC(C#N)c1cccc(Oc2ccccc2)c1 (mixture of isomers) | 1 | 1.01 | 0.987 | 1.02 | 1.04 | 0.865 | 1.02 | 1.03 | 0.982 | 0.984 | 0.945 | 0.936
11 | CCc1nn(C)c(C(=O)NCc2ccc(Oc3ccc(C)cc3)cc2)c1Cl | 0.959 | 0.986 | 0.997 | 0.96 | 0.952 | 1.1 | 0.942 | 0.896 | 0.947 | 0.975 | 0.924 | 0.986
12 | N#Cc1nn(-c2c(Cl)cc(C(F)(F)F)cc2Cl)c(N)c1S(=O)(=O)C(F)(F)F | 0.968 | 1.04 | 1.02 | 0.945 | 1.01 | 1.01 | 0.929 | 0.978 | 0.904 | 0.97 | 0.965 | 0.548 (active)
13 | CCOP(=O)(OCC)O/C(=C\Cl)c1ccc(Cl)cc1Cl | 0.994 | 0.984 | 1.01 | 0.899 | 0.987 | 1.06 | 1.02 | 0.972 | 0.725 (active) | 0.945 | 1.06 | 0.982
14 | O=[N+]([O-])c1c(Cl)c(Cl)cc(Cl)c1Cl | 1.01 | 0.99 | 1.02 | 0.954 | 0.983 | 1.14 | 0.927 | 1.02 | 0.986 | 1.01 | 1.06 | 1
15 | COC(=O)COc1cc(Cl)c(Cl)cc1Cl | 0.967 | 0.976 | 1.02 | 0.914 | 0.981 | 1.18 | 1.11 | 0.974 | 0.983 | 0.99 | 0.996 | 1.01
16 | CCCCN(CCCC)N=O | 0.982 | 0.995 | 1 | 1.02 | 1.02 | 1.11 | 1.02 | 1 | 1.16 | 1.01 | 1 | 1.01
17 | CCC/C(=N\OCC)C1=C(O)CC(CC(C)SCC)CC1=O (stereo not given) | 0.986 | 0.986 | 0.973 | 0.937 | 0.867 | 0.964 | 0.978 | 0.979 | 0.991 | 0.988 | 1 | 1.01
18 | O=C1C2CC=CCC2C(=O)N1SC(Cl)(Cl)Cl (stereo not given) | 1.03 | 1.02 | 1.02 | 1.1 | 1.1 | 1.06 | 1.01 | 0.999 | 1.07 | 1.02 | 1.01 | 1.05
19 | CC(C)N(Cc1ccccc1)C(=O)C(C)(C)C | 0.988 | 0.966 | 0.971 | 1.03 | 0.969 | 0.814 | 0.934 | 1.07 | 0.989 | 0.948 | 0.898 | 0.961
20 | Cc1cc(C(F)(C(F)(F)F)C(F)(F)F)ccc1NC(=O)c1cccc(I)c1C(=O)NC(C)(C)CS(C)(=O)=O | 1.21 | 1.1 | 1.14 | 1.09 | 1.13 | 3.03 | 1.48 | 0.994 | 0.795 | 0.99 | 1.67 | 0.919
21 | COCc1c(F)c(F)c(COC(=O)C2C(C=C(C)C)C2(C)C)c(F)c1F (stereo not given) | 0.979 | 1.01 | 1.02 | 0.906 | 1.04 | 0.873 | 0.978 | 1.05 | 1.03 | 1.02 | 1 | 1.06
22 | CCOP(=S)(Oc1ccc([N+](=O)[O-])cc1)c1ccccc1 (stereo not given) | 0.949 | 1.04 | 1.05 | 1.02 | 1.09 | 1.04 | 1.07 | 1.09 | 0.947 | 0.99 | 1.04 | 1.04
23 | CC#Cc1cc(C)nc(Nc2ccccc2)n1 | 1.01 | 0.986 | 0.973 | 1.03 | 1.1 | 0.844 | 0.983 | 1.06 | 0.945 | 0.991 | 1.01 | 1.01
24 | O=C(Nc1ccc(F)cc1F)c1cccnc1Oc1cccc(C(F)(F)F)c1 | 0.999 | 0.968 | 0.965 | 1.06 | 0.939 | 0.891 | 1.05 | 1.06 | 0.962 | 0.971 | 0.933 | 0.958
25 | Oc1cccc2cccnc12 | 0.928 | 0.987 | 0.982 | 0.904 | 1.04 | 1.08 | 0.942 | 1.02 | 1 | 0.993 | 1 | 0.995
